# In the library only some 2% were active in any assay of this set; here they are far more common.
# STK33 kin inh: inhibitors of human STK33 kinase | Q9BYT3 | ADP-Glo luminescence, MBP substrate | inhibition, % at 12.5 µM | 0.44% of 27,000 active | AID 2322; in the data active = inhibition above about 20%
# Target sequence (Q9BYT3 whole entry, looked up): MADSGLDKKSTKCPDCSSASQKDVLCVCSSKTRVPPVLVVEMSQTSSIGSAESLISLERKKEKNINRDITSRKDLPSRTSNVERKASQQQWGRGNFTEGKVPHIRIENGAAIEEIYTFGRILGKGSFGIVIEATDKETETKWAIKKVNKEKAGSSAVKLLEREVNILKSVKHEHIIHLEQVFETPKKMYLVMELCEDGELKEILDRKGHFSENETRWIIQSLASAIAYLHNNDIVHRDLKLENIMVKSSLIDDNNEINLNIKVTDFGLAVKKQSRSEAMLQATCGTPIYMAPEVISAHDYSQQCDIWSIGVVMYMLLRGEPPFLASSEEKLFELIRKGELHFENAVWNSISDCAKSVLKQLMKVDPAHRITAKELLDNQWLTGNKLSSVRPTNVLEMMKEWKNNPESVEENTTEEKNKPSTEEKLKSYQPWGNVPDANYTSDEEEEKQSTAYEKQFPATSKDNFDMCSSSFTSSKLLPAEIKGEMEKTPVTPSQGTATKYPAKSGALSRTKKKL
# ID4 binder: binders of human ID4 protein; P47928; small molecule microarray, Flag-ID4 binding, fluorescence F/B; calls only; 1.2% of 31,000 active; call rule not given here;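 note: a binder raises fluorescence above local background on the spot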
# p53 PUMA act: re-activators of the mutant p53 pathway. SW480 PUMA-promoter luciferase, p53 mutant reactivation. activation, % at 9.98 µM. 1.5% of 28,000 active; in the data active = activation above about 52%
# A number is an active result; 0 = inactive; - = no result shown; + = active, no number.
SMILES,STK33 kin inh,ID4 binder,p53 PUMA act
CCOC(=O)c1cc2c(cn1)[nH]c1ccccc12,0,0,65
COC(=O)c1cc2c(cn1)[nH]c1ccccc12,0,0,0
C[C@@H]1CCC/C=C/[C@H]2C[C@@H](O)C[C@@H]2[C@@H](O)/C=C\C(=O)O1,0,-,-
C/C=C(\C)[C@H](O)[C@H](C)/C=C(C)/C=C/C/C(C)=C/Cc1[nH]c(OC)c(OC)c(=O)c1C,0,-,-
COC1=CC(=O)O[C@@H](/C=C/c2ccccc2)C1,0,0,78
Cc1c(C(=O)c2cccc3ccccc23)c2cccc3c2n1[C@@H](CN1CCOCC1)CO3,-,+,0
C[C@H]1O[C@@H](O[C@H]2C[C@@H](O)[C@]3(CO)C4C(CC[C@]3(O)C2)[C@@]2(O)CC[C@H](C3=CC(=O)OC3)[C@@]2(C)C[C@H]4O)[C@@H](O)[C@@H](O)[C@H]1O (some centres undefined),0,0,-
CCC(C)[C@H]1C(=O)O[C@H](C(C)C)C(=O)N(C)[C@@H](C(C)CC)C(=O)O[C@H](C(C)C)C(=O)N(C)[C@@H](C(C)CC)C(=O)O[C@H](C(C)C)C(=O)N1C (some centres undefined),0,-,-
COC1=CC(=O)O[C@@H](CCc2ccc3c(c2)OCO3)C1,0,0,0

# Screens as filed in PubChem BioAssay.
